Laboratory results: PubChem BioAssay (Tox21)
Records with an inconclusive call do not appear. The source made the active and inactive calls. Unless noted, calls come from the whole dose curve; as a rule, active = well fitted curve in the direction sought with a large enough effect in the repeat runs; inconclusive = weak or mixed curves; inactive = no such curve, though single readings can be large; an effect the other way counts as inactive or inconclusive.

Key:
[1] = qHTS assay to identify small molecule agonists of the sonic hedgehog signaling (Shh) pathway (AID 1259368; calls by dose curve; note: series mostly up to about 92 µM; nearly all actives have a fitted effect of over 15% in size)
Method in brief: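 NIH/3T3-derived 3T3Gli1-Luc cells carrying a stably integrated Gli1 response element–firefly luciferase reporter were plated, left 4 hr at 37 C, then given compounds in DMSO for 24 hr. Luminescence was read 30 min after adding luciferase reagent.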

[2] = qHTS assay to identify small molecule antagonists of the sonic hedgehog signaling (Shh) pathway (AID 1259369; calls by dose curve; note: nearly all actives have a fitted effect of over 45% in size; note: potency is the fitted concentration of half-maximal effect)
Method in brief: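 NIH/3T3-derived 3T3Gli1-Luc cells with stably integrated Gli1-Luc reporter were preincubated 4hr at 37 C, then given compounds in DMSO plus Shh conditioned medium and incubated 24hr. Firefly luciferase luminescence read after 30min reagent at room temperature.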

[3] = biological target: Estrogen receptor beta (Homo sapiens) (UniProt Q92731); experiment: qHTS assay to identify small molecule agonists of the estrogen receptor beta (ER-beta) signaling pathway (AID 1259377; active = well fitted activation curve with a large enough effect in the signal ratio in the repeat runs, not every such curve was filed as active; the % refers to the signal ratio)
Method in brief: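 ER-beta-UAS-bla HEK293T (GripTite) cells carrying a UAS-driven beta-lactamase reporter, in medium with 2% charcoal-stripped FBS, were exposed to compounds for 16 hr at 37C; LiveBLAzer B/G FRET substrate was then added and fluorescence read after 2 hours at room temperature.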

[4] = qHTS assay to identify small molecule agonists of the androgen receptor (AR) signaling pathway in the presence of an antagonist - cell viability counter screen (AID 1259379);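 note: MDA-kb2 human breast cancer cells carrying an MMTV luciferase reporter; series mostly up to about 92 µM; nearly all actives have a fitted effect of over 25% in size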
Method in brief: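 MDA-kb2 human breast carcinoma cells (stable MMTV-luciferase, AR/GR responsive) were seeded 3,000 cells/well, pre-incubated 5 hr at 37C without CO2, then given 3.0uM nilutamide and compounds at 15 concentrations for 16 hr. Viability was read by CellTiter-Fluor fluorescence.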

[5] = qHTS assay to identify small molecule antagonists of the estrogen receptor beta (ER-beta) signaling pathway - cell viability counter screen (AID 1259382); note: nearly all actives have a fitted effect of over 55% in size; note: potency is the fitted concentration of half-maximal effect; for activity change, negative = cytotoxicity: series mostly up to about 92 µM
Method in brief: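 ER-beta-UAS-bla HEK293T cells (2,000/well, 2% charcoal-stripped FBS) were pre-incubated 6 hr at 37C, then given compound plus 1nM final 17-beta-estradiol for 16 hr. Viability was read in the same wells by CellTiter-Glo luminescence after 30 min at room temperature.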

[6] = biological target: Estrogen receptor (Homo sapiens) (UniProt P03372); experiment: qHTS assay to identify small molecule agonists of the estrogen receptor alpha (ER-alpha) signaling pathway in the presence of an antagonist (AID 1259383; calls by dose curve; note: top concentration of the series differs between compounds; nearly all actives have a fitted effect of over 15% in size)
Method in brief: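 VM7Luc4E2 cells (endogenous full-length ER-alpha, 4×ERE-luciferase) were precultured 5 days in phenol red-free medium with 10% charcoal-stripped FBS, given 10.0nM ICI-182,780 (final), then treated with compounds at 15 concentrations for 22hr at 37C; luminescence read with ONE-Glo.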

[7] = qHTS assay to identify small molecule agonists or antagonists of the thyroid stimulating hormone receptor (TSHR) signaling pathway - wild type cell line counter screen (AID 1259384; calls by dose curve)
Method in brief: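 Wild-type HEK293 cells were plated 18 h at 37 C/5% CO2, pin-dosed with compound plus Ro20-1724 medium, held 30 min at room temperature, then given cAMP-d2 and anti-cAMP-cryptate; fluorescence was read after 1 h. Fifteen concentrations, triplicate.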

[8] = biological target: Thyrotropin receptor (Homo sapiens) (UniProt P16473); experiment: qHTS assay to identify small molecule antagonists of the thyroid stimulating hormone receptor (TSHR) signaling pathway (AID 1259385; calls by dose curve; note: nearly all actives have a fitted effect of over 20% in size; note: potency is the fitted concentration of half-maximal effect)
Method in brief: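 TSHR-HEK293 cells were plated and held 18 h at 37C/5% CO2, then given compound plus Ro20-1724 and stimulated with TSH at 1.5 ng/mL final. After 30 min at room temperature, cAMP was detected with cAMP-d2/anti-cAMP-cryptate (1 h) by fluorescence.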

[9] = qHTS assay to identify small molecule agonists of the estrogen receptor alpha (ER-alpha) signaling pathway in the presence of an antagonist - cell viability counter screen (AID 1259386);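 note: series mostly up to about 92 µM; cells exposed to compounds for 22 h at 37 °C before the viability read; nearly all actives have a fitted effect of over 30% in size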
Method in brief: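 VM7Luc4E2 cells (endogenous full-length ER-alpha, 4×ERE-luciferase) were held 5 days in phenol red-free medium with 10% charcoal-stripped FBS, plated, then given 10.0nM ICI-182,780 and compounds at 15 concentrations for 22hr at 37C; viability read by CellTiter-Fluor fluorescence.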

[10] = biological target: Progesterone receptor (Homo sapiens) (UniProt P06401); experiment: qHTS assay to identify small molecule agonists of the progesterone receptor (PR) signaling pathway (AID 1346784; calls by dose curve; note: nearly all actives have a fitted effect of over 30% in size)
Method in brief: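 PR-UAS-bla HEK 293T cells carrying a UAS-driven beta-lactamase reporter were seeded in medium with 2% charcoal-stripped FBS, preincubated 6 hr at 37C, then exposed to compounds in DMSO for 16 hr; agonism was read by LiveBLAzer B/G FRET fluorescence.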

[11] = biological target: Progesterone receptor (Homo sapiens) (UniProt P06401); experiment: qHTS assay to identify small molecule antagonists of the progesterone receptor (PR) signaling pathway (AID 1346795; active = well fitted inhibition curve with a large enough effect in the signal ratio in the repeat runs, not every such curve was filed as active; the % refers to the signal ratio)
Method in brief: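 PR-UAS-bla HEK293T cells carrying a UAS-driven beta-lactamase reporter were plated in medium with 2% charcoal-stripped FBS and rested 6 hr at 37C. Compounds were added with 1 nM R5020 (final) for 16 hr, then FRET substrate loaded 2 hr at room temperature.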

[12] = qHTS assay to identify small molecule antagonists of the progesterone receptor (PR) signaling pathway - cell viability counter screen (AID 1346798); note: nearly all actives have a fitted effect of over 50% in size; note: potency is the fitted concentration of half-maximal effect; for activity change, negative = cytotoxicity: series mostly up to about 92 µM
Method in brief: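 PR-UAS-bla HEK293T cells in medium with 2% charcoal-stripped FBS were treated with compounds plus R5020 for 16 hr at 37C. Cell viability was then read by CellTiter-Glo luminescence after 30 min at room temperature in the same wells.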

[13] = qHTS assay to identify small molecule antagonists of the TGF-beta/Smad signaling pathway - cell viability counter screen (AID 1346824); note: nearly all actives have a fitted effect of over 50% in size
Method in brief: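 SBE-bla HEK 293T cells were plated overnight at 37 C, then given compounds in DMSO plus TGF-beta1 (added as 0.25 ng/mL solution) for 5 hr. After the bla read, CellTiter-Glo was added to the same wells and luminescence read after 30 min at room temperature.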

[14] = qHTS assay to identify small molecule agonists of the TGF-beta/Smad signaling pathway - cell viability counter screen (AID 1346829); note: top concentration of the series differs between compounds; nearly all actives have a fitted effect of over 45% in size
Method in brief: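 SBE-bla HEK 293T cells plated overnight, compound exposure 5 hr at 37 C. Viability read in the same wells by CellTiter-Glo luminescence after 30 min at room temperature, following the beta-lactamase read.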

[15] = qHTS assay to identify small molecule agonists of the TGF-beta/Smad signaling pathway (AID 1346859; active = well fitted activation curve with a large enough effect in the signal ratio in the repeat runs, not every such curve was filed as active; the % refers to the signal ratio; note: series mostly up to about 77 µM)
Method in brief: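 HEK 293T cells stably carrying a beta-lactamase reporter driven by the Smad binding element were seeded overnight, exposed to DMSO-dissolved compounds for 5 hr at 37 C, 5% CO2, then loaded with FRET substrate for 2 hr at room temperature.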

[16] = biological target: Thyrotropin-releasing hormone receptor (Homo sapiens) (UniProt P34981); experiment: qHTS assay to identify small molecule antagonists of the thyrotropin-releasing hormone receptor (TRHR) signaling pathway (AID 1346877; active = well fitted inhibition curve with a large enough effect in the repeat runs, not every such curve was filed as active; note: series mostly up to about 51 µM)
Method in brief: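 TRHR-expressing HEK293 cells were seeded, cultured 18 h at 37 °C, then loaded with calcium dye for 2 h. Compounds were pre-incubated 5 min at room temperature before 1 nM TRH (final) was added, and kinetic fluorescence was recorded for 3 min.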

[17] = biological target: Estrogen receptor beta (Homo sapiens) (UniProt Q92731); experiment: qHTS assay to identify small molecule antagonists of the estrogen receptor beta (ER-beta) signaling pathway (AID 1259378; active = well fitted inhibition curve with a large enough effect in the signal ratio in the repeat runs, not every such curve was filed as active; the % refers to the signal ratio; note: potency is the fitted concentration of half-maximal effect)
Method in brief: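 ER-beta-UAS-bla HEK293T (GripTite) cells in 2% charcoal-stripped FBS medium were preincubated 6 hr at 37C, dosed with compound, then stimulated with 1 nM E2 (final) for 16 hr; beta-lactamase reporter read by B/G FRET fluorescence after 2 hr substrate loading.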

[18] = qHTS assay to identify small molecule agonists of the estrogen receptor beta (ER-beta) signaling pathway - cell viability counter screen (AID 1259380); note: nearly all actives have a fitted effect of over 30% in size; note: potency is the fitted concentration of half-maximal effect
Method in brief: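 ER-beta-UAS-bla HEK293T cells in medium with 2% charcoal-stripped FBS were preincubated 6 hr at 37C, dosed with compound in DMSO for 16 hr, then after the bla read, CellTiter-Glo was added for 30 min at room temperature; luminescence recorded.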
% is set by controls: 0 for no effect and ±100 for the full control effect.

Sequence of Thyrotropin receptor (Homo sapiens) (P16473 whole entry, looked up): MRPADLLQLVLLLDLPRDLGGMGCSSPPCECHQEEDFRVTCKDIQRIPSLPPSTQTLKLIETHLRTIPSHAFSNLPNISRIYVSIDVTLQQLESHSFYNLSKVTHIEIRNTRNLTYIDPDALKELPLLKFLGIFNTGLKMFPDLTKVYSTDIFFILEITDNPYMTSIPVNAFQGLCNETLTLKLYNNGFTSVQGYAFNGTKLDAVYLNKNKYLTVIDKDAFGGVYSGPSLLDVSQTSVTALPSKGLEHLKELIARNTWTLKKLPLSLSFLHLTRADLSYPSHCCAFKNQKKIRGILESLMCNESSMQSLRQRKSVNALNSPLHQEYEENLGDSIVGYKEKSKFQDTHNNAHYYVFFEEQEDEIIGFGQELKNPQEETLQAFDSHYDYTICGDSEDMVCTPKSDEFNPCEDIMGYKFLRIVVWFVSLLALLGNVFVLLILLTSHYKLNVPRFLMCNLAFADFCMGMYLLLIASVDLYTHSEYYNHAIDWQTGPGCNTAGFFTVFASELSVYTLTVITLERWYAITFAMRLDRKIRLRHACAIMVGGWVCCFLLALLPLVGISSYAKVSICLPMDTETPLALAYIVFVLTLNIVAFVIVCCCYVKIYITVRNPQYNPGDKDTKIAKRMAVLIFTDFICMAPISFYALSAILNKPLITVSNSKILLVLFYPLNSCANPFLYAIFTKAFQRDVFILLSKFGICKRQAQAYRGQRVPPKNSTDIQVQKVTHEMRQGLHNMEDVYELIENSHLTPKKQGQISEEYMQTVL
Sequence of Estrogen receptor beta (Homo sapiens) (Q92731 whole entry, looked up): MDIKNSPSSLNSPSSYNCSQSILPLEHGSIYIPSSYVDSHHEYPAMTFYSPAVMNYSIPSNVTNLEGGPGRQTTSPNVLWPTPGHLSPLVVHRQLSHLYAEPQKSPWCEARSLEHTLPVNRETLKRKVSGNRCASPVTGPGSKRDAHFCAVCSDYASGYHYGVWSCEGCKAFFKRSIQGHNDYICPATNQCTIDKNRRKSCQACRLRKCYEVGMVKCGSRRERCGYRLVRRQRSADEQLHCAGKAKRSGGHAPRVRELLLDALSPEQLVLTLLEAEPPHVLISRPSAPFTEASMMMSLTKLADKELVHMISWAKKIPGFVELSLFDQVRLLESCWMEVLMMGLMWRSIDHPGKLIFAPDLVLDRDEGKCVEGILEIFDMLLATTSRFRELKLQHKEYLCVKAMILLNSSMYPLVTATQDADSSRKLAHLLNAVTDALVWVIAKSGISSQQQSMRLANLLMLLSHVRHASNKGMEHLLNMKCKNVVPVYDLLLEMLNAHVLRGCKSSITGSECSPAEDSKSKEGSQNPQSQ
Sequence of Thyrotropin-releasing hormone receptor (Homo sapiens) (P34981 whole entry, looked up): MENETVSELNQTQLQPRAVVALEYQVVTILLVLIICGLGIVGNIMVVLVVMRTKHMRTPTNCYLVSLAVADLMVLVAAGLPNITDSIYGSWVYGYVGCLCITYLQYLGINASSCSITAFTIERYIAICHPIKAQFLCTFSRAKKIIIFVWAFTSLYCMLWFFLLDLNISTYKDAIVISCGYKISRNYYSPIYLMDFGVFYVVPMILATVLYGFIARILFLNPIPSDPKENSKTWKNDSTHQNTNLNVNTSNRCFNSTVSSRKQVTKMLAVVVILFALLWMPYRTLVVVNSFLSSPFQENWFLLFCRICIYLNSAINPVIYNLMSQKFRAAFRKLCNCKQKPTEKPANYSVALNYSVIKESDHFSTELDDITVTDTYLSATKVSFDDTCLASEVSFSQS
Sequence of Progesterone receptor (Homo sapiens) (P06401 whole entry, looked up): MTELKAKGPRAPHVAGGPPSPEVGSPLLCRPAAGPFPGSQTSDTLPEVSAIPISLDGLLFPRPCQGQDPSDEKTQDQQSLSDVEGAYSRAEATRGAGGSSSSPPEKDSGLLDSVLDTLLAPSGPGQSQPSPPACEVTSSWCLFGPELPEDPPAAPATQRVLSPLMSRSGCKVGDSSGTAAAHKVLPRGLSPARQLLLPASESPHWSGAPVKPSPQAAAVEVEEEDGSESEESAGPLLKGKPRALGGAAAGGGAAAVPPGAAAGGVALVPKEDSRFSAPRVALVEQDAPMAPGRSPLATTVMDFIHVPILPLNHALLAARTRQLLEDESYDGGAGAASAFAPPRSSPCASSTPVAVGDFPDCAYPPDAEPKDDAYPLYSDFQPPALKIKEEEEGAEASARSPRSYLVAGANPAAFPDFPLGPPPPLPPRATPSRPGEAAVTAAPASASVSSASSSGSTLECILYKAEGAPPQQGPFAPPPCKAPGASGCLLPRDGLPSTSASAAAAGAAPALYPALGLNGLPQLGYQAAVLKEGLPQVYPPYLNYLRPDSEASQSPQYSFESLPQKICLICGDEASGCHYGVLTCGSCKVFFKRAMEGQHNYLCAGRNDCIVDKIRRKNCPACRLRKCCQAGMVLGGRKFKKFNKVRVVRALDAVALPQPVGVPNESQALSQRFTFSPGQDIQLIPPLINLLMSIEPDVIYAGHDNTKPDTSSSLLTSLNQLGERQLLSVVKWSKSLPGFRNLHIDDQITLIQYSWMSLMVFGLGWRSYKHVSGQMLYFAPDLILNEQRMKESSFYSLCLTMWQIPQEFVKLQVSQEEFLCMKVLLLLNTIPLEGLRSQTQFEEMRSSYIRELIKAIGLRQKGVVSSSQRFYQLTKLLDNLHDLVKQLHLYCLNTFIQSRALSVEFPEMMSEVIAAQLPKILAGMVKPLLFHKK
Sequence of Estrogen receptor (Homo sapiens) (P03372 whole entry, looked up): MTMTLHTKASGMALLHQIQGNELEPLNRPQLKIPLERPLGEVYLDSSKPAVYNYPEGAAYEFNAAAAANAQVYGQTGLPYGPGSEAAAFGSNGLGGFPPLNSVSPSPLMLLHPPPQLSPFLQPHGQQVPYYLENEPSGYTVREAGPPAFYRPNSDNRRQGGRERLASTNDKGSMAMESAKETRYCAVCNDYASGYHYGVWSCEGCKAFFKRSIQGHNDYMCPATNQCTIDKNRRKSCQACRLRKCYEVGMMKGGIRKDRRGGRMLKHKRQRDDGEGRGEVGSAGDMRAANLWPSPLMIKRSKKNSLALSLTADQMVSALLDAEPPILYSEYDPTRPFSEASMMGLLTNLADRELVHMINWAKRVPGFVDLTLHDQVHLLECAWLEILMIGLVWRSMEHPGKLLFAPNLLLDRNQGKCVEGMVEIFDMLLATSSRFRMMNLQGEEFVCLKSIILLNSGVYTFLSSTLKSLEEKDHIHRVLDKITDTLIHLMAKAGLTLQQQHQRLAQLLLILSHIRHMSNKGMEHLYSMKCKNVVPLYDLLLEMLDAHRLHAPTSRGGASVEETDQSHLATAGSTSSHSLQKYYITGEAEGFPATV

CCCCCCCCCCCC[N+](C)(C)CCCS(=O)(=O)[O-]
inactive: Potency [1] | Potency [2] | Potency [3] | Potency [4] | Potency [5] | Potency [6] | outcome [7] | Potency [8] | Potency [9] | Potency [10] | Potency [11] | Potency [12] | outcome [13] | outcome [14] | outcome [15] | outcome [16]

COCCOC
active: Potency [2] 4.13 µM
inactive: Potency [1] | Potency [3] | Potency [17] | Potency [5] | outcome [7] | Potency [8] | Potency [9] | Potency [11] | Potency [12] | outcome [13] | outcome [14] | outcome [15] | outcome [16]

CC(=N\O)/C(C)=N/O
inactive: Potency [1] | Potency [2] | Potency [3] | Potency [4] | Potency [18] | Potency [5] | outcome [7] | Potency [8] | Potency [9] | Potency [10] | outcome [13] | outcome [14] | outcome [15] | outcome [16]

c1cc[c]([Bi]([c]2ccccc2)[c]2ccccc2)cc1
active: Potency [2] 13.7 µM
inactive: Potency [1] | Potency [3] | Potency [4] | Potency [18] | Potency [5] | outcome [7] | Potency [8] | outcome [13] | outcome [14] | outcome [15]

CNCCCC1c2ccccc2C=Cc2ccccc21
active: Potency [2] 9.44 µM | Potency [17] 11.9 µM | Potency [18] 23.7 µM | Potency [5] 18.8 µM | Potency [8] 26.6 µM | Potency [12] 21.1 µM
inactive: Potency [1] | Potency [3] | Potency [6] | outcome [7] | Potency [9] | Potency [10] | outcome [13] | outcome [14] | outcome [15] | outcome [16]

CCCC(=O)O[C@]1(C(=O)COC(=O)CC)CC[C@H]2[C@@H]3CCC4=CC(=O)CC[C@]4(C)[C@H]3[C@@H](O)C[C@@]21C
inactive: activity change [1] -1.53% [at 18.9 µM, stronger effect = higher value] | activity change, negative = inhibition [2] -24.8% [at 19 µM] | activation [3] 6.24% [at 19 µM] | activity change, negative = cytotoxicity [4] 0.279% [at 19 µM] | activity change, negative = cytotoxicity [18] 1.26% [at 19 µM] | activity change, negative = cytotoxicity [5] 2.67% [at 19 µM] | cAMP activity change [7] 6.72% [at 18.9 µM] | activity change, negative = inhibition [8] -1.62% [at 19 µM] | activity change, negative = cytotoxicity [9] 2.18% [at 19 µM] | activation [10] 3.7% [at 19 µM] | activity change, negative = cytotoxicity [12] -3.5% [at 18.9 µM] | viability change, negative = cytotoxic [13] -0.584% [at 15.8 µM] | activity change, negative = cytotoxicity [14] -0.518% [at 15.8 µM] | activation [15] 5.59% [at 15.8 µM] | activity, negative = inhibition [16] -1.85% [at 10.5 µM]

CCOC(=O)c1ccccc1C
active: Potency [12] 15.4 µM
inactive: Potency [1] | Potency [2] | Potency [3] | Potency [4] | Potency [5] | outcome [7] | Potency [8] | Potency [10] | outcome [13] | outcome [14] | outcome [15] | outcome [16]
